For eleven molecules, Potency and outcome results are on record in PubChem BioAssay (Tox21).

A short description of assay [1]: qHTS assay to identify aromatase inhibitors - cell viability counter screen (AID 743084).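 Note: cells stimulated with testosterone during compound exposure; nearly all actives have a fitted effect of over 55% in size.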 Note: potency is the fitted concentration of half-maximal effect.
Assay [2] is described as follows: qHTS assay to identify small molecule that activate the aryl hydrocarbon receptor (AhR) signaling pathway - cell viability counter screen (AID 743086). Note: nearly all actives have a fitted effect of over 45% in size. Note: potency is the fitted concentration of half-maximal effect. The gist of the method: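 HepG2-AhR-luc (HG2L7.5c1) cells, 4000/well, treated 24 h at 37 C with compound; viability measured as CellTiter-Fluor fluorescence after 30 min in the same wells as the luciferase read.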

A short description of assay [3]: qHTS assay to identify small molecule antagonists of the peroxisome proliferator-activated receptor gamma (PPARg) signaling pathway - cell viability counter screen (AID 743194). Note: nearly all actives have a fitted effect of over 55% in size. Note: potency is the fitted concentration of half-maximal effect. In short, it runs like this:
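Cytotoxicity counter screen in PPARg-bla HEK293H cells, same wells as reporter assay. Compounds plus 50 nM rosiglitazone (final) for 17 h at 37 C, then viability read by CellTiter-Glo luminescence.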

A short description of assay [4]: qHTS assay for small molecule agonists of the antioxidant response element (ARE) signaling pathway (AID 743202; active = well fitted activation curve with a large enough effect in the signal ratio in the repeat runs, not every such curve was filed as active; the % refers to the signal ratio; note: potency is the fitted concentration of half-maximal effect). The gist of the method:
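Agonist mode reporter screen: HepG2 cells with ARE-controlled beta-lactamase are incubated with test compounds for 16 h at 37 C, and beta-lactamase activity is measured as fluorescence of cleaved B/G FRET substrate.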

A short description of assay [5]: qHTS assay for small molecule agonists of the antioxidant response element (ARE) signaling pathway - cell viability counter screen (AID 743203; calls by dose curve; note: nearly all actives have a fitted effect of over 55% in size; note: potency is the fitted concentration of half-maximal effect). In short, it runs like this: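 Cells (ARE-bla HepG2, 2,000/well) receive DMSO-dissolved compounds after a 5 hrs rest. Plates incubate 16 hrs at 37C/5% CO2. CellTiter-Glo luminescence is then recorded after 30 min at room temperature.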

The nature of assay [6]: qHTS assay for small molecule activators of the heat shock response signaling pathway - cell viability counter screen (AID 743209). Note: nearly all actives have a fitted effect of over 50% in size. In short, it runs like this:
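Quantitative HTS format, Tox21 10K library. HeLa cells carrying an HSE-driven beta-lactamase reporter were treated 5 h at 37 C, then assessed for viability by CellTiter-Glo luminescence.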

Assay [7] is described as follows: qHTS assay to identify small molecule agonists of the peroxisome proliferator-activated receptor delta (PPARd) signaling pathway - cell viability counter screen (AID 743211). Note: nearly all actives have a fitted effect of over 55% in size. Note: potency is the fitted concentration of half-maximal effect. In short, it runs like this: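 Read-out: CellTiter-Glo luminescence, 30 min RT, measured in the same wells as the beta-lactamase reporter. Cells: GeneBLAzer PPAR delta UAS-bla HEK293H, 3000 cells/well, compound exposure 17 h at 37C.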

Assay [8] can be described thus: qHTS assay to identify small molecule antagonists of the peroxisome proliferator-activated receptor delta (PPARd) signaling pathway - cell viability counter screen (AID 743213). Note: nearly all actives have a fitted effect of over 50% in size. Note: potency is the fitted concentration of half-maximal effect. The gist of the method:
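PPARd-bla HEK293H cells were treated with compounds plus agonist L165041 (300 nM final) for 17 h at 37 C. Viability was then read in the same wells by CellTiter-Glo luminescence after 30 min at room temperature.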

Assay [9] is described as follows: qHTS assay to identify small molecule agonists of the farnesoid-X-receptor (FXR) signaling pathway - cell viability counter screen (AID 743218). Note: nearly all actives have a fitted effect of over 45% in size. Note: potency is the fitted concentration of half-maximal effect. In short, it runs like this:
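In GeneBLAzer FXR-UAS-bla HEK 293T cells, compounds act for 16 h at 37 C. Cell viability is then scored in the reporter wells by CellTiter-Glo, 30 min at RT, luminescence.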

Assay [10] is described as follows: qHTS assay to identify small molecule antagonists of the farnesoid-X-receptor (FXR) signaling pathway - cell viability counter screen (AID 743221; active = well fitted cell-killing curve with a large enough effect in the repeat runs, not every such curve was filed as active; note: nearly all actives have a fitted effect of over 50% in size; note: potency is the fitted concentration of half-maximal effect). In short, it runs like this: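 HEK 293T FXR-bla cells, 5 h pre-incubation; compound + CDCA 50 uM final, 16 h, 37 C; beta-lactamase FRET read first, then CellTiter-Glo luminescence, 30 min RT.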
For assay [11], the target named is Aryl hydrocarbon receptor (Homo sapiens) (UniProt P35869). As to the kind of experiment: qHTS assay to identify small molecule that activate the aryl hydrocarbon receptor (AhR) signaling pathway (AID 743085).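 For activation: HG2L7.5c1 human HepG2 liver cells with stably integrated DRE-driven firefly reporter; series mostly up to about 70 µM.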 Note: nearly all actives have a fitted effect of over 15% in size. Note: potency is the fitted concentration of half-maximal effect. In short, it runs like this: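 Luminescence read-out: ONE-Glo reagent, 30 min at room temperature, in HG2L7.5c1 HepG2 reporter cells treated 24 h at 37C. Viability was measured beforehand by CellTiter-Fluor fluorescence after 30 min at 37C.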

The nature of assay [12]: qHTS assay for small molecule activators of the heat shock response signaling pathway (AID 743210; active = well fitted activation curve with a large enough effect in the signal ratio in the repeat runs, with a control signal flat, not every such curve was filed as active; the % refers to the signal ratio;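 note: HeLa cells with beta-lactamase reporter driven by heat shock elements; series mostly up to about 63 µM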). In short, it runs like this: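 Quantitative high-throughput format using an engineered HeLa line in which heat shock response elements drive beta-lactamase; after 5 h with compound, cells received a B/G FRET substrate and fluorescence was read.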
For assay [13], the target named is Bile acid receptor (Homo sapiens) (UniProt Q96RI1). Put plainly: qHTS assay to identify small molecule agonists of the farnesoid-X-receptor (FXR) signaling pathway (AID 743220; active = well fitted activation curve with a large enough effect in the signal ratio in the repeat runs, not every such curve was filed as active; the % refers to the signal ratio). The gist of the method: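 Beta-lactamase reporter under UAS control in GeneBLAzer FXR HEK 293T cells (5000/well) measured with LiveBLAzer FRET substrate after 2 h at room temperature. Compound exposure lasted 16 h at 37C.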

Assay [14] addresses Peroxisome proliferator-activated receptor gamma (Homo sapiens) (UniProt P37231). Put plainly: qHTS assay to identify small molecule agonists of the peroxisome proliferator-activated receptor gamma (PPARg) signaling pathway (AID 743094; active = well fitted activation curve with a large enough effect in the signal ratio in the repeat runs, not every such curve was filed as active; the % refers to the signal ratio). The gist of the method: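 Stably transfected HEK293H cells (GeneBLAzer PPARg UAS-bla) were incubated with test substances for 17 h at 37C after a 5 h pre-incubation; beta-lactamase activity was then detected by FRET substrate fluorescence.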

For assay [15] the target is unchanged. As to the kind of experiment: qHTS assay to identify small molecule antagonists of the peroxisome proliferator-activated receptor gamma (PPARg) signaling pathway (AID 743191; calls by dose curve; note: nearly all actives have a fitted effect of over 30% in size; note: potency is the fitted concentration of half-maximal effect). In short, it runs like this:
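GeneBLAzer PPARg UAS-bla HEK293H cells, 5 h post-plating, exposed to compounds 17 h at 37C. LiveBLAzer B/G FRET substrate added for 1 h at room temperature; beta-lactamase reporter read by fluorescence intensity.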

Assay [16] has as its target Vitamin D3 receptor (Homo sapiens) (UniProt P11473). As to the kind of experiment: qHTS assay to identify small molecule agonists of the vitamin D receptor (VDR) signaling pathway (AID 743222; calls by dose curve). The gist of the method: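 Agonist activity measured in VDR-bla reporter cells. Exposure 16 h, 37C, 5% CO2; detection by B/G FRET substrate, 2 h RT.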
For assay [17], the target named is Peroxisome proliferator-activated receptor delta (Homo sapiens) (UniProt Q03181). Put plainly: qHTS assay to identify small molecule agonists of the peroxisome proliferator-activated receptor delta (PPARd) signaling pathway (AID 743212; calls by dose curve). The gist of the method: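 Quantitative high-throughput agonist screen in a HEK293H beta-lactamase reporter line under UAS control. Compounds in DMSO, at 37 C. Fluorescence read after 2 h with FRET substrate at room temperature.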

Assay [18] has the same target. As to the kind of experiment: qHTS assay to identify small molecule antagonists of the peroxisome proliferator-activated receptor delta (PPARd) signaling pathway (AID 743215; active = well fitted inhibition curve with a large enough effect in the signal ratio in the repeat runs, not every such curve was filed as active; the % refers to the signal ratio;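 note: cells stimulated with agonist L165041 at 300 nM final during compound exposure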; note: potency is the fitted concentration of half-maximal effect). In short, it runs like this: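 Antagonist-mode beta-lactamase reporter screen: HEK293H cells with UAS-bla under PPARd control, stimulated by 300 nM L165041 (final) alongside test compound for 17 h at 37 C, then FRET fluorescence after 2 h substrate incubation.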

In assay [19] the target is Vitamin D3 receptor (Homo sapiens) (UniProt P11473). Put plainly: qHTS assay to identify small molecule antagonists of the vitamin D receptor (VDR) signaling pathway (AID 743223; active = well fitted inhibition curve with a large enough effect in the signal ratio in the repeat runs, not every such curve was filed as active; the % refers to the signal ratio). In short, it runs like this: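 Beta-lactamase reporter read-out: FRET substrate fluorescence after 2 h at room temperature, following 16 h exposure of VDR-bla cells to test compound plus 3 nM (final) 1alpha,25-dihydroxyvitamin D3 agonist at 37C.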

Assay [20] has as its target Bile acid receptor (Homo sapiens) (UniProt Q96RI1). Put plainly: qHTS assay to identify small molecule antagonists of the farnesoid-X-receptor (FXR) signaling pathway (AID 743217; active = well fitted inhibition curve with a large enough effect in the signal ratio in the repeat runs, not every such curve was filed as active; the % refers to the signal ratio; note: potency is the fitted concentration of half-maximal effect). In short, it runs like this:
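Beta-lactamase reporter under UAS control in HEK 293T cells; compound exposure 16 h at 37 °C in the presence of chenodeoxycholic acid (50 uM final); signal from B/G FRET substrate after 2 h at room temperature.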

Molecules are shown by their SMILES. Values joined by “and” are separate entries in the source; they are usually repeats but may differ in a detail not shown here. Equal entries are not always repeated. Records with an inconclusive call do not appear. Some compounds were tested as several samples or in several runs, with calls that do not always agree. Active and inactive are the calls of the source. Unless noted, calls come from the whole dose curve; as a rule, active = well fitted curve in the direction sought with a large enough effect in the repeat runs; inconclusive = weak or mixed curves; inactive = no such curve, though single readings can be large; an effect the other way counts as inactive or inconclusive.

Peroxisome proliferator-activated receptor gamma (Homo sapiens), sequence (P37231 whole entry, looked up): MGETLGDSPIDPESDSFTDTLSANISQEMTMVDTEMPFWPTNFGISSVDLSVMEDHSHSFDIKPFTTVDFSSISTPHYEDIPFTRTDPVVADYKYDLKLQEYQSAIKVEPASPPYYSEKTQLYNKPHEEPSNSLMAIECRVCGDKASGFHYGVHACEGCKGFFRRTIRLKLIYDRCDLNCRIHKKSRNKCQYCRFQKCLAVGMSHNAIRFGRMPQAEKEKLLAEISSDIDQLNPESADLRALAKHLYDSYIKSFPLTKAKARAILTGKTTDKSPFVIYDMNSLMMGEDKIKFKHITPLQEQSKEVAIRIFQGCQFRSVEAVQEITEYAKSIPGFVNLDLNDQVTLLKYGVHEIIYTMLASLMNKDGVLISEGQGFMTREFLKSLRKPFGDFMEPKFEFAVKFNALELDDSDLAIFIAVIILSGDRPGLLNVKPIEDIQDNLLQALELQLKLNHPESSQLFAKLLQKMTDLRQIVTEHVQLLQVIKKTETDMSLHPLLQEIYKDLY
Vitamin D3 receptor (Homo sapiens), sequence (P11473 whole entry, looked up): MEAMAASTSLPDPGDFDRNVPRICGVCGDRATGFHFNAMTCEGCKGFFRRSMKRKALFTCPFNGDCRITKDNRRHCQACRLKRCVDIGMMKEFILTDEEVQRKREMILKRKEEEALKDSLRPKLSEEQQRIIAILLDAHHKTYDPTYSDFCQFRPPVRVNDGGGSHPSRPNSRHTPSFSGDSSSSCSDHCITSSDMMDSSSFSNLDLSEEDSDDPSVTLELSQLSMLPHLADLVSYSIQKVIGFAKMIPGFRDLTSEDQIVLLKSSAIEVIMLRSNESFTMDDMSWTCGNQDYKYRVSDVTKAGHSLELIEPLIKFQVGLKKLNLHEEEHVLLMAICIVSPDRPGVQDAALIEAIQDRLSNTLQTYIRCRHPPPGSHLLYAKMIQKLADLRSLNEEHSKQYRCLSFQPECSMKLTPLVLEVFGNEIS
Peroxisome proliferator-activated receptor delta (Homo sapiens), sequence (Q03181 whole entry, looked up): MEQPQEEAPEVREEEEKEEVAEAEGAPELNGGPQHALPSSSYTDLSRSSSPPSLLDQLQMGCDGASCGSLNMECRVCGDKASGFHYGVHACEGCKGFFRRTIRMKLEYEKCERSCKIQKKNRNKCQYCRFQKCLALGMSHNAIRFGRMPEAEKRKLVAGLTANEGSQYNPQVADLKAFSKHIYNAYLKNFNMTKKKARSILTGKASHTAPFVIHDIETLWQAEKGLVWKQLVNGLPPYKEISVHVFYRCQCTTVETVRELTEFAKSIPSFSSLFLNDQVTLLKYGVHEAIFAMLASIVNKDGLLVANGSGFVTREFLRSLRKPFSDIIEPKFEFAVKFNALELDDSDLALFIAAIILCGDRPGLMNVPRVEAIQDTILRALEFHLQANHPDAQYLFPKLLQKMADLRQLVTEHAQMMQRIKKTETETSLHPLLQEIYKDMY
Aryl hydrocarbon receptor (Homo sapiens), sequence (P35869 whole entry, looked up): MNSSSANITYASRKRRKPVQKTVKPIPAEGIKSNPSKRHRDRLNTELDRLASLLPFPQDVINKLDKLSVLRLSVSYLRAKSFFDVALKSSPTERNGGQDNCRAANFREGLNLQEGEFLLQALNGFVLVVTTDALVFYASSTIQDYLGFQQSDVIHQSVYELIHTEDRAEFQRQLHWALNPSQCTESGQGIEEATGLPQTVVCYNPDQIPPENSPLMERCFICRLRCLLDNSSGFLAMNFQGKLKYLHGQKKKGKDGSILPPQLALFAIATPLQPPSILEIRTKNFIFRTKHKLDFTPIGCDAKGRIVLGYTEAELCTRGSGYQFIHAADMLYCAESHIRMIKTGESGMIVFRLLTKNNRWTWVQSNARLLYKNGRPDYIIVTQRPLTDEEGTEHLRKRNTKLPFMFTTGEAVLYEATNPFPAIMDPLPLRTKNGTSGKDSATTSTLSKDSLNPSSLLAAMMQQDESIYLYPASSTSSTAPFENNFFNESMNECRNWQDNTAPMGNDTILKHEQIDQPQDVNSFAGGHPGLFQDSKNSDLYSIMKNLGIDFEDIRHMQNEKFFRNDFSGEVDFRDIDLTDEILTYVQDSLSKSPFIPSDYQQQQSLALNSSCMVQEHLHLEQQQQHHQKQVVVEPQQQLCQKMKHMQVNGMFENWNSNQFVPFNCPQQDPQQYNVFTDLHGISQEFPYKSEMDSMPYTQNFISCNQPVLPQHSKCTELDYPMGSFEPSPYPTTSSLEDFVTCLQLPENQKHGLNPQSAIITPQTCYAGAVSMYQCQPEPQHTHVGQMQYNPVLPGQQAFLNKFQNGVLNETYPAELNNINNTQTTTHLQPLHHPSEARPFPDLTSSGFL
Bile acid receptor (Homo sapiens), sequence (Q96RI1 whole entry, looked up): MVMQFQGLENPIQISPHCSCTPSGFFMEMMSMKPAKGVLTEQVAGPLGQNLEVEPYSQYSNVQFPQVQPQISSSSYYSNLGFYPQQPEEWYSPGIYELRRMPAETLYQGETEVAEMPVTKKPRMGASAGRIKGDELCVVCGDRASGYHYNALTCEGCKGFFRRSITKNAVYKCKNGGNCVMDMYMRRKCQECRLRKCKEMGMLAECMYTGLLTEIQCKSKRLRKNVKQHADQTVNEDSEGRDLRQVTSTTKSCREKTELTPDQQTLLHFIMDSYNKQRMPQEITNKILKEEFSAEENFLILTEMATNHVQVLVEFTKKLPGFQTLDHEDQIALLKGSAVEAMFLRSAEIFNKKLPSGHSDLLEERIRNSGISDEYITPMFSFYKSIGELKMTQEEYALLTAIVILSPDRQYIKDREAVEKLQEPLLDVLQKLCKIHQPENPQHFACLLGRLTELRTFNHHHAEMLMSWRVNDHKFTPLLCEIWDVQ

On to `O=C1NS(=O)(=O)c2ccccc21`, for which the Potency result in assay [1], in assay [2], in [3], in assay [4], in assay [5] and in [6] was “inactive” in each case. In addition, the Potency entry in [7], in assay [8], in assay [9] and in assay [10] was “inactive” throughout.

For `NC(=O)n1c(O)c(C(=O)c2cccs2)c2cc(Cl)ccc21`, the Potency entry in assay [1], in assay [2], in assay [7], in assay [9] and in [10] was “inactive” throughout. In [11], the Potency was 23.7 µM (active). For the same molecule, the outcome in assay [12] and in [13] was inactive.

Regarding `Cc1ccc(S(=O)(=O)O)cc1`, the Potency entry in assay [1], in [2], in assay [3], in [4], in assay [5] and in assay [6] was “inactive” throughout. The Potency result in [7], in assay [8], in assay [9] and in [10] was “inactive” in each case.

For `CCCCCCc1ccc(O)cc1O`, the Potency entry in assay [11], in [2], in assay [14], in [3], in assay [5] and in [6] was “inactive” throughout. The Potency entry in assay [8], in assay [9], in [10] and in assay [16] was “inactive” each time. Moreover, the Potency in assay [15] is 11.9 µM (active); in assay [4] it was 24.4 µM (active) and 26.6 µM (active); in [7] it was 43.8 µM (active) and inactive. The molecule was called inactive in [12].

With `CN1[C@@H]2CC(OC(=O)[C@H](CO)c3ccccc3)C[C@H]1[C@@H]1O[C@@H]12` (stereo not given in full), the Potency entry in [1], in assay [2], in [14], in assay [15], in assay [3] and in assay [4] was “inactive” in each case. Besides, the Potency result in assay [5], in assay [6], in assay [7], in [17], in [8] and in assay [18] was “inactive” each time. The Potency result in assay [9], in assay [10], in assay [16] and in assay [19] was “inactive” throughout.

As for `COc1ccc(OC(F)(F)F)cc1CN[C@H]1CCCN[C@H]1c1ccccc1`, the Potency result in assay [1], in [11], in [3], in assay [6] and in [16] was “inactive” each time. The Potency was 54.5 µM (active) in assay [2]; 27.3 µM (active) in assay [5]; 43.6 µM (active) in assay [7]; 43.6 µM (active) in [8]; 43.6 µM (active) in [9]. Further, the molecule was classed as inactive in [12].

In the case of `CN1CCc2cccc3c2[C@H]1Cc1ccc(O)c(O)c1-3`, the Potency is 29.8 µM (active) and 24.6 µM (active) and 20.4 µM (active) in assay [1]; “inactive and 61.8 µM (active)” in [2]; 6.49 µM (active) in assay [15]; 44.1 µM (active) and 3.65 µM (active) in [3]; 49.1 µM (active) and 5.74 µM (active) in assay [5]; 49.5 µM (active) and 10.3 µM (active) and 21.1 µM (active) in assay [7]. Further, the Potency in [8] is 49.5 µM (active) and 18.3 µM (active); in [18], 55.5 µM (active) and 10.3 µM (active); in assay [20], 39.3 µM (active) and 18.3 µM (active); in [10], 44.1 µM (active) and inactive. The Potency result in [14], in assay [6], in assay [17] and in assay [16] was “inactive” each time. Further, the outcome in assay [13] was inactive.

Turning to `CCOC(N)=O`, the Potency result in [1], in assay [2], in assay [3], in [4], in [5] and in [6] was “inactive” each time. The Potency entry in [7], in [17], in assay [8], in [18], in assay [9] and in [10] was “inactive” each time. The call in [12] was inactive.

`CC(C)NCC(O)c1ccc(O)c(O)c1` (stereo not given): the Potency result in [1], in [11], in assay [2], in assay [3], in [4] and in assay [5] was “inactive” each time. Further, the Potency entry in assay [6], in assay [7], in [8], in [9], in assay [10] and in assay [16] was “inactive” each time. In assay [19], the Potency entry is “inactive”.

`CN(C)C(=O)Nc1ccc(Cl)c(Cl)c1`: the Potency result in assay [1], in [2], in assay [14], in assay [15], in [3] and in [4] was “inactive” each time. The Potency result in assay [5], in assay [6], in assay [7], in assay [17], in [8] and in assay [18] was “inactive” in each case. Besides, the Potency result in assay [9] and in assay [10] was “inactive” in each case. Moreover, the molecule was called inactive in assay [12].

With `O=C1OC2(c3ccccc31)c1cc(Br)c(O)c(Br)c1Oc1c2cc(Br)c(O)c1Br`, the Potency in assay [1] is 9.44 µM (active) and 2.2 µM (active) and 4.45 µM (active); in assay [2] it was 10.6 µM (active) and 2.77 µM (active) and 6.28 µM (active). Further, the Potency result in assay [11], in [3], in [5], in assay [6], in [7] and in assay [8] was “inactive” each time. In addition, the Potency entry in assay [9] and in assay [10] was “inactive” throughout.
